Holding throughout (assay): NCI-60 one-dose screen, 48 h (100 = growth as untreated, 0 = no growth, -100 = all killed)
Details in all cases: 10 µM

Assay [1] relates to RPMI-8226 leukemia.
In assay [2] the test system is OVCAR-8 ovarian.
In assay [3] the test system is OVCAR-5 ovarian.
Assay [4] relates to OVCAR-4 ovarian.
Assay [5] relates to IGROV1 ovarian.
Assay [6] has as its system OVCAR-3 ovarian.
Assay [7] relates to HS 578T breast.
Assay [8] relates to NCI/ADR-RES ovarian.
Assay [9] has as its system T-47D breast.
The subject of assay [10] is SK-OV-3 ovarian.

This is part of a sample that, as a whole, favours compounds with a hit. Of some 83,000 tested, about 20% had one in any assay.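 Step 1: grow cells in 96-well plates. Step 2: add test compound at a single concentration. Step 3: incubate 48 h. Step 4: record percent growth.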 Values without a mark were called inactive. Activity calls are given as the source filed them. How the source made its calls: active means growth percent below 10; inactive means the rest.

With `COc1cc(-c2cc(/C=C3\C(=O)Nc4cc(Cl)ccc43)[nH]n2)cc(OC)c1OC`, the growth in assay [1] was -28% (active); in [2] it was 23.9%; in assay [3], 65%; in assay [4] it was 19%; in [5] it was 4.31% (active); in assay [6], 40.6%. The growth in [7] was 12.6%; in assay [8], 10.2%; in [9], 24.9%.

As to `Cc1ccc(-c2nc(/C=C3/C(=O)N(C)c4ccc(F)cc43)c3ccccn23)cc1`, the growth in assay [1] was 115%; in assay [2], 99.3%; in assay [3], 106%; in [4] it was 114%; in assay [10] it was 105%; in assay [6], 112%. In addition, the results for the growth in assay [7], in [8] and in [9] were 107%, 105% and 109%, respectively.

In the case of `C=C(C(=O)c1ccccc1)C(NC(C)(C)C)c1ccccc1` (stereo not drawn), the growth in assay [1] was -3.32% (active); in assay [2], -32% (active); in [3], -29.2% (active); in assay [4], -13.1% (active); in [5], 3.59% (active); in [6], -65.9% (active). In addition, the results for the growth in assay [7] and in [8] were 36.8% and -7% (active), respectively.

In the case of `Fc1ccc(-c2nnc(-c3c(-c4ccc(F)cc4)nc4ccccn34)o2)cc1`, the growth in assay [1] was 85.1%; in [2], 36.7%; in assay [3], 99.9%; in assay [4] it was 88.8%; in assay [10], 85.3%; in [6] it was 90.3%. Moreover, the values for the growth in [7], in [8] and in assay [9] were 92.4%, 67.7% and 62.3%, respectively.

`COc1ccccc1CNCCCN1C(=O)c2ccc3c4c(ccc(c24)C1=O)C(=O)N(CCCN)C3=O`: the growth in assay [1] was -13.6% (active); in [2], -24.2% (active); in [3], -29.7% (active); in [4], -67.1% (active); in assay [5], -52.7% (active); in assay [6], -27.8% (active). In addition, the growth in [7] is -13% (active); in [8], 59.4%; in assay [9], -42.6% (active).

For the compound `N#Cc1ncc(-c2ccc(C(F)(F)F)cc2)c(NCc2cc(C(F)(F)F)cc(C(F)(F)F)c2)n1`, the growth is -19.6% (active) in [1]; 30.6% in assay [2]; 57.3% in assay [3]; 21% in assay [4]; 62.6% in [10]; 11.4% in assay [6]. In addition, the growth in assay [7] is 36%; in assay [8], 25.5%; in assay [9], 9.88% (active).

Regarding `C[N+](C)(C)c1ncnc2nc[nH]c12`, the growth in assay [1] was 103%; in assay [2], 102%; in assay [3], 80.3%; in assay [4], 103%; in assay [10], 97.3%; in [6], 112%. For the same compound, the growth is 101% in assay [7], 94.1% in assay [8] and 91.7% in [9].

`N#CCCN1C/C(=C/c2ccccc2)C(=O)/C(=C/c2ccccc2)C1`: the growth in assay [1] is -14.4% (active); in assay [2], 0.855% (active); in assay [3], 84.4%; in assay [4] it was 40.5%; in [10], 67.8%; in assay [6] it was 16%. Moreover, the growth in assay [7] was -9.54% (active); in [8], 1.6% (active); in assay [9] it was 68%.

Regarding `CCOC(=O)c1ccc(NC(=O)Nc2ncc(Cl)cc2Cl)cc1`, the growth in assay [1] is 94.5%; in [2] it was 97.7%; in assay [3] it was 101%; in [4] it was 104%; in assay [10] it was 100%; in assay [6], 150%. The growth was 132% in assay [7], 101% in assay [8] and 73.4% in assay [9].

With `COC(=O)C1(C)Cc2cc(OC(C)=O)c(OC(C)=O)cc2N1` (stereo not drawn), the growth was 23.6% in [1]; 85.2% in assay [2]; 118% in assay [3]; 57.8% in [4]; 98.4% in assay [10]; 67.2% in assay [6]. For the same compound, the figures for the growth in assay [7], in assay [8] and in [9] were 88.7%, 80.6% and 42.6%, respectively.

With `O=C(Nc1cccc(-n2cc(-c3ccncc3)c(-c3cc(O)cc(Cl)c3)n2)c1)c1cc(C(F)(F)F)cc(C(F)(F)F)c1`, the growth in assay [1] was 32.1%; in [2], 39.6%; in assay [3], 70.7%; in assay [4], 59.6%; in assay [10], 68.8%; in assay [6], 15.2%. In addition, the growth was 65.9% in [7], 46.9% in [8] and 26.3% in [9].

On to `CC(=O)OCc1cc(-c2nc3ccccc3[nH]c2=O)nn1-c1ccc(Cl)cc1`, for which the growth in [1] was 89.1%; in assay [2] it was 95.4%; in [3] it was 99.6%; in assay [4] it was 96.1%; in assay [10], 100%; in assay [6] it was 116%. The growth in assay [7] is 100%; in assay [8] it was 90.9%; in assay [9], 92.7%.

Take `Clc1cc2c(c(CSc3nc4ccccc4n4cccc34)c1)OCOC2`: the growth in [1] was 49%; in [2] it was 59.3%; in assay [3] it was 87.2%; in assay [4] it was 3.98% (active); in assay [10], 74.9%; in assay [6] it was 72.2%. The values for the growth in assay [7], in [8] and in assay [9] were 91.8%, 89.5% and 2.37% (active), respectively.

With `CC/C(C)=C(\C)C(=O)O`, the growth in [1] was 107%; in assay [2], 103%; in assay [3], 112%; in assay [4], 118%; in assay [10], 91.9%; in assay [6] it was 105%. Also, the growth is 100% in assay [7], 108% in assay [8] and 100% in [9].

In the case of `CC(=O)C1CCC2C3CC(F)C4=CC(=O)CCC4(C)C3C(O)CC12C` (stereo not drawn), the growth was 83.4% in assay [1]; 94.2% in assay [2]; 105% in assay [3]; 98.6% in assay [4]; 83.9% in assay [10]; 114% in assay [6]. The figures for the growth in assay [8] and in assay [9] were 94.9% and 119%, respectively.

The values above are taken from PubChem BioAssay (NCI).
